# Assay results reported in the supplement of paper PMC10849652.
# The full data set covers some 8,800 targets. This sample favours those with a hit. About 0.5% of all pairs of compound and target were hits. Values without a mark were called inactive.
# Tests used:
# Assay in all cases: log2 fold change, soluble protein after heating vs DMSO (PISA); higher = thermal stabilisation; K562 lysate, 10 uM; active = over 0.2 and 3.5 SD of the protein, either way, in both replicates (recomputed)
# erlotinib = compound: C#Cc1cccc(Nc2ncnc3cc(OCCOC)c(OCCOC)cc23)c1 [erlotinib]
# Method in brief: (§1)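 K562 pellets were dounce-homogenised in PBS pH 7.4 containing 1 mM MgCl2, and the crude extract, at 1 mg/mL protein, was exposed to 10 μM compound for 30 min. Aliquots were heated for 3 min across 48°C-58°C, pooled, brought to 0.5% NP-40 at 4°C and spun at 21,000xg for 90 min, with the supernatant taken as soluble protein. TMTpro 16plex LC-MS/MS with equalised channel sums quantified that protein. Values are log-two fold changes in thermal stability relative to solvent controls, taken from duplicates.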
# [1] = compound: C/C(=N\NC(=O)C1=CC(=CC=C1)S(=O)(=O)N2CCOCC2)/C3=C(C=CC(=C3)Cl)O
# Method in brief: as §1
# [2] = compound: C1=CC(=CC=C1C2=NC3=C(N2)C=C(C=C3)C(=O)N)OC4=CC=C(C=C4)Cl
# Method in brief: as §1
# [3] = compound: C1=CC2=C(C=CC(=C2)/C=C\3/C(=O)NC(=NCC4=CC=CS4)S3)N=C1
# Method in brief: as §1
# [4] = compound: C1=CC2=NC=CN=C2C=C1/C=C/3\C(=O)NC(=O)S3
# Method in brief: as §1
# [5] = compound: C1=CC=C(C=C1)C2=NC(=C(N2)C3=CC=NC=C3)C4=CC(=C(C=C4)Cl)O
# Method in brief: as §1
# [6] = compound: C1=CC=C2C(=C1)C3=NNC4=CC=CC(=C43)C2=O
# Method in brief: as §1
# [7] = compound: C1CCN(C1)C(=O)NC2=CC=CC(=C2)NC3=NC=C(C(=N3)NCCC4=CN=CN4)Br
# Method in brief: as §1
# [8] = compound: C1CN(CCC1(CC2=CC=C(C=C2)Cl)N)C3=NC=NC4=C3C=CN4
# Method in brief: as §1
# IRAK-1-4 Inhibitor I = compound: C1COCCN1CCN2C3=CC=CC=C3N=C2NC(=O)C4=CC(=CC=C4)[N+](=O)[O-] [IRAK-1-4 Inhibitor I]
# Method in brief: as §1
# Sequence of UniProt Q504Q3 (Q504Q3 whole entry, looked up): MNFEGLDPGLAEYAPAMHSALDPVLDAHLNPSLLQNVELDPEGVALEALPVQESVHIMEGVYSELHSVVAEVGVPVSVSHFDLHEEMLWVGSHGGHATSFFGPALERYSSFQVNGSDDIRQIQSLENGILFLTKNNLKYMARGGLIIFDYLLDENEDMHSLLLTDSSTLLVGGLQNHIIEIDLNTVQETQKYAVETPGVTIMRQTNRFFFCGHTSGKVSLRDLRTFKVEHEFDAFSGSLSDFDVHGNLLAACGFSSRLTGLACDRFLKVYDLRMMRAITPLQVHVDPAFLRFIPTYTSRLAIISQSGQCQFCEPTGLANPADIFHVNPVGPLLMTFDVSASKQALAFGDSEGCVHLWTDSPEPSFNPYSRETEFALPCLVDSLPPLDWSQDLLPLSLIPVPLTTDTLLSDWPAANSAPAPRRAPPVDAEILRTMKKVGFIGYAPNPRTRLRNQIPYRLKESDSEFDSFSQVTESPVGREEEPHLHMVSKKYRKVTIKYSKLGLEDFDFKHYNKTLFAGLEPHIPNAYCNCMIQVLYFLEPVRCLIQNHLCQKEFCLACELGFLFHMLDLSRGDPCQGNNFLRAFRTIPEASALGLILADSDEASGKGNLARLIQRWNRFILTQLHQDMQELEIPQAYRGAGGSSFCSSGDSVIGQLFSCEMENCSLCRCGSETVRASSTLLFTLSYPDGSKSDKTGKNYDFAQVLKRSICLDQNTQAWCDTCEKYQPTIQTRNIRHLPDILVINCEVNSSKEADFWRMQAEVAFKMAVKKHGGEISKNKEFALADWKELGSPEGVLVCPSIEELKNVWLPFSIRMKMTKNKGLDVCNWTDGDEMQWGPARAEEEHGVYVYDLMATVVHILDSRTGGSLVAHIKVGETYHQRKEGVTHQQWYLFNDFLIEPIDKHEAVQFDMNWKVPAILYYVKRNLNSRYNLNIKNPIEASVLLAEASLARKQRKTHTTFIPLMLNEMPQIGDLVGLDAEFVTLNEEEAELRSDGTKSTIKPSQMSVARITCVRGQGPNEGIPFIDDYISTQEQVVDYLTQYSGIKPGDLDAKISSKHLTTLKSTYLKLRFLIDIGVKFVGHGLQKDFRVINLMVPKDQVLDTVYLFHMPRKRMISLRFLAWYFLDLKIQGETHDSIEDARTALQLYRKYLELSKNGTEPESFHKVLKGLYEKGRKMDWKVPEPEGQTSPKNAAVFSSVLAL
# Sequence of UniProt P22059 (P22059 whole entry, looked up): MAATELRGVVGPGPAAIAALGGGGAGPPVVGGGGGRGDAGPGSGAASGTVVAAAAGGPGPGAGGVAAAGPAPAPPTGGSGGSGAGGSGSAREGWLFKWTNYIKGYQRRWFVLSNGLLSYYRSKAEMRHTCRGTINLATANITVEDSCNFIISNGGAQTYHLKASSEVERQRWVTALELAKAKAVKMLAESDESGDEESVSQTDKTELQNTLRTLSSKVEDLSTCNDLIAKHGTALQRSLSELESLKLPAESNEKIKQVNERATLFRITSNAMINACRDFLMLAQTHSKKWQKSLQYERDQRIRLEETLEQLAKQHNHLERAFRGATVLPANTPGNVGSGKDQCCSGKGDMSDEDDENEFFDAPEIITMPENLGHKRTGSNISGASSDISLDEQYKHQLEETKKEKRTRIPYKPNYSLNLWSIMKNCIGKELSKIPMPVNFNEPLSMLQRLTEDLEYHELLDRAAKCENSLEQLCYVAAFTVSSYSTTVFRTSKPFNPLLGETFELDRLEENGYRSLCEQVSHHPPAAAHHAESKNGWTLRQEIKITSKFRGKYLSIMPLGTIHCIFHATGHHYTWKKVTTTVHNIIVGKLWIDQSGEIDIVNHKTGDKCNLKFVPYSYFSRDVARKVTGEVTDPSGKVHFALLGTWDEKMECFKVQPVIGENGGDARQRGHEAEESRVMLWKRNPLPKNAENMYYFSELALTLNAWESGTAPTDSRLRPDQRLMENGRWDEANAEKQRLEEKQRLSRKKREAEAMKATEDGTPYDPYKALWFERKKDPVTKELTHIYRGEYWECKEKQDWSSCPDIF
# Sequence of UniProt Q86W56 (Q86W56 whole entry, looked up): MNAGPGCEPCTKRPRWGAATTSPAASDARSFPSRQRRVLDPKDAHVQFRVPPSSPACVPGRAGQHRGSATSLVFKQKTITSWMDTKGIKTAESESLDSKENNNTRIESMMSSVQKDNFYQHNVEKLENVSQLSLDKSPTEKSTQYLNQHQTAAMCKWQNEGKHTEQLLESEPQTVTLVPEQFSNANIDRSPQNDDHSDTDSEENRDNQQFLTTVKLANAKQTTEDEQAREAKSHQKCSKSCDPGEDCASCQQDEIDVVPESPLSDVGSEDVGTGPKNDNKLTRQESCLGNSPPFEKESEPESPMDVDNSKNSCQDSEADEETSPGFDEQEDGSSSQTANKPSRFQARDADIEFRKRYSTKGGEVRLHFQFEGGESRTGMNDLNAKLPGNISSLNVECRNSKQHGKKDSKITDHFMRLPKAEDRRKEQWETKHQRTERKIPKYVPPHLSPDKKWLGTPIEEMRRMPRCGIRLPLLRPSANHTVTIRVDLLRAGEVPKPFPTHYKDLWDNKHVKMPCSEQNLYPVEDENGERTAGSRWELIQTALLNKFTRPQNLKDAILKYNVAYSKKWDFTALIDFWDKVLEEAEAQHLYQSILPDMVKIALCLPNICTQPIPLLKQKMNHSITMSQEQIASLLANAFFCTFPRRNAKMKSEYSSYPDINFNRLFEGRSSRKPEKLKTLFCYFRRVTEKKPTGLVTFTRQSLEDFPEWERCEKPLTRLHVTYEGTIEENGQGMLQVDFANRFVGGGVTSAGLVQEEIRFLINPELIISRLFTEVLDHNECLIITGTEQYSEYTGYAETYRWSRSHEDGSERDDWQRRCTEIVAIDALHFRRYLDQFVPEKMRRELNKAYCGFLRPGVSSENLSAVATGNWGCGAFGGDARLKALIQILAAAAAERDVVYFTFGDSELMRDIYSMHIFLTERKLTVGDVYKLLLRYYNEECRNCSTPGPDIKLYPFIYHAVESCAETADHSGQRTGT
# Sequence of UniProt Q15233 (Q15233 whole entry, looked up): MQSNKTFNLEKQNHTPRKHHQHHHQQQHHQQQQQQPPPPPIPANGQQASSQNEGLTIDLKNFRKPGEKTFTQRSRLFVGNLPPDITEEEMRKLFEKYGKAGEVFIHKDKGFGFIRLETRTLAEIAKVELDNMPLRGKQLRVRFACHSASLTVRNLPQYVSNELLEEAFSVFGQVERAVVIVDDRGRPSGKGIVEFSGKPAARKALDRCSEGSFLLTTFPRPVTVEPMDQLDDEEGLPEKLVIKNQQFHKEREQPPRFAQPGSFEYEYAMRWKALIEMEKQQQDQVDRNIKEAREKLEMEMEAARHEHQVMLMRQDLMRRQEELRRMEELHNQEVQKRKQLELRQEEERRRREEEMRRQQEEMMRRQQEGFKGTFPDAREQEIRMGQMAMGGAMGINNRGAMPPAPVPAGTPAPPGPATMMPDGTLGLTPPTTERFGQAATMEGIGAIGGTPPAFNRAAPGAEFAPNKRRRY
# Sequence of UniProt P18440 (P18440 whole entry, looked up): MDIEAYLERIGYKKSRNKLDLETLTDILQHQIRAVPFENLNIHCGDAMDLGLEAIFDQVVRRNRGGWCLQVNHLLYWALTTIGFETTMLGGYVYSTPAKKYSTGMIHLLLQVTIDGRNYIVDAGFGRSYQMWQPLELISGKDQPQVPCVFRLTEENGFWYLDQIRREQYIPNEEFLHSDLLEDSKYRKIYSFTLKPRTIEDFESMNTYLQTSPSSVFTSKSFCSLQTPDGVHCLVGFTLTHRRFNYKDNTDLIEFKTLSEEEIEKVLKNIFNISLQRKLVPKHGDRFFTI
# Sequence of UniProt Q9Y6R0 (Q9Y6R0 whole entry, looked up): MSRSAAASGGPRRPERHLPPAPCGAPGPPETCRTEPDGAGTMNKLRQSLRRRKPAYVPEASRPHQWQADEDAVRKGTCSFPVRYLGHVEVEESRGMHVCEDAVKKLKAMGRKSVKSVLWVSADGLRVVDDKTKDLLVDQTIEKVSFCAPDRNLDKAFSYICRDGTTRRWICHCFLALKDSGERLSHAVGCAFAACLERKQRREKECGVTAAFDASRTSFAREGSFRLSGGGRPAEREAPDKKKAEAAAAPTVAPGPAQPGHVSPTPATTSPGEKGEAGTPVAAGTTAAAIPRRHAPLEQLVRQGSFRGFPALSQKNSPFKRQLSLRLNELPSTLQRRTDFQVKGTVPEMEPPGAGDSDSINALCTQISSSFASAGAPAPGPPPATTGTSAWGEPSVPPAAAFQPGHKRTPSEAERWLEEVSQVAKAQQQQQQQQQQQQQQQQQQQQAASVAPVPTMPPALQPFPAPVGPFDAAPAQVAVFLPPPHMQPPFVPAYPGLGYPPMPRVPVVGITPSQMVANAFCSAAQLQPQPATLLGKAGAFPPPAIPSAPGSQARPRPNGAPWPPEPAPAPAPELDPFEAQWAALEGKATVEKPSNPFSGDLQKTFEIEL
# Sequence of UniProt Q6N063 (Q6N063 whole entry, looked up): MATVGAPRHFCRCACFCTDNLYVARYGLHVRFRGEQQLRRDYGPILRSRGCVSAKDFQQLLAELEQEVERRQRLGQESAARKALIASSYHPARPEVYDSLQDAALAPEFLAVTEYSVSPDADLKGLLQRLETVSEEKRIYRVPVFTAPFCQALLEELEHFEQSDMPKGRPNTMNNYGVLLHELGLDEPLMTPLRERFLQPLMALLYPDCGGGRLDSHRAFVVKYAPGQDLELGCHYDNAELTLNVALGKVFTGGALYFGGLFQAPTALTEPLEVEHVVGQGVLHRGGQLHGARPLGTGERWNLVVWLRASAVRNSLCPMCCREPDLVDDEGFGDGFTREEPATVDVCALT
# Sequence of UniProt Q9Y314 (Q9Y314 whole entry, looked up): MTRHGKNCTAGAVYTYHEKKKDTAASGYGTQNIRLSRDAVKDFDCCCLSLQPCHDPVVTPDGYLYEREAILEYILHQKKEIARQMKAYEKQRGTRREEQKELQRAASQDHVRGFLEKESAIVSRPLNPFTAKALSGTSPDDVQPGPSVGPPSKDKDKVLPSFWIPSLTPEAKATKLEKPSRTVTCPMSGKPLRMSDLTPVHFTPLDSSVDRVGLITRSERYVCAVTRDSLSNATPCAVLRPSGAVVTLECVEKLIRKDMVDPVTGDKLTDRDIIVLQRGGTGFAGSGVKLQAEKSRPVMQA
Target,log2 fold change (erlotinib),log2 fold change [1],log2 fold change [2],log2 fold change [3],log2 fold change [4],log2 fold change [5],log2 fold change [6],log2 fold change [7],log2 fold change [8],log2 fold change (IRAK-1-4 Inhibitor I)
NFATC2IP (UniProt Q8NCF5),0.001,0.026,-0.036,0.006,0.016,0.031,-0.071,0.013,-0.016,-0.009
NPLOC4 isoform 2 (UniProt Q8TAT6),-0.022,0.032,-0.004,0.001,-0.012,0.011,-0.016,-0.012,0.007,0.001
NAT1 (UniProt P18440),0.001,-0.011,-0.007,-0.136,-0.015,-0.011,0.528 (active),-0.021,0.035,-0.013
NOSIP (UniProt Q9Y314),0.012,-0.001,0.023,0.022,0.011,0.025,-0.019,0.003,0.022,0.01
NOB1 (UniProt Q9ULX3),0.011,-0.028,0.012,-0.016,-0.02,0.023,-0.016,-0.016,-0.027,0.011
OGFOD2 (UniProt Q6N063),0.034,-0.151,-0.093,-0.074,0.022,-0.034,0.001,0.003,0.006,-0.04
PAN2 isoform 2 (UniProt Q504Q3),0,-0.007,-0.015,-0.005,0.052,0.03,0,-0.017,-0.031,0.006
NLRP2 (UniProt Q9NX02),0.004,-0.015,-0.002,-0.005,-0.013,-0.002,-0.021,0.01,-0.031,-0.043
MRPS18A isoform 2 (UniProt Q9NVS2),0.024,-0.038,0.038,0.112,-0.035,-0.053,-0.013,0.009,0.004,0.015
NDUFAF5 (UniProt Q5TEU4),-0.001,0.027,0.016,0.021,-0.022,0.009,0.11,0.193,-0.056,0.07
NTMT1 (UniProt Q9BV86),0.002,0.031,0.02,0.055,-0.001,-0.002,0.014,0.021,0.042,-0.033
OSBP (UniProt P22059),-0.023,-0.056,0.037,-0.006,0.017,-0.031,-0.031,-0.016,0.016,-0.112
NBN (UniProt O60934),-0.026,0.068,0.051,-0.004,-0.024,0.013,-0.044,-0.005,0.013,0.007
NUDT5 (UniProt Q9UKK9),-0.013,-0.051,0.046,0.027,-0.001,-0.002,-0.023,-0.026,0.014,0.005
PARG (UniProt Q86W56),0.009,-0.013,-0.062,0.008,-0.011,0.004,-0.013,0.003,-0.011,0.048
N6AMT1 (UniProt Q9Y5N5),0.022,-0.053,-0.082,0.02,-0.097,0.013,-0.272,0.005,-0.013,-0.022

Target,log2 fold change (erlotinib),log2 fold change [1],log2 fold change [2],log2 fold change [3],log2 fold change [4],log2 fold change [5],log2 fold change [6],log2 fold change [7],log2 fold change [8],log2 fold change (IRAK-1-4 Inhibitor I)
NONO (UniProt Q15233),0.021,-0.048,0,-0.006,-0.017,0.025,-0.027,0.014,0.002,0.005
NCOR2 (UniProt C9J0Q5),0.044,0.033,0.04,-0.082,-0.008,0.054,-0.173,-0.002,0.049,0.032
NARF (UniProt Q9UHQ1),0.005,0.006,0.042,0.007,-0.005,0.004,0.004,-0.009,-0.021,-0.009
NUDT4 isoform 2 (UniProt Q9NZJ9),0.023,0.015,0.05,-0.048,0.015,-0.007,-0.005,-0.069,0.032,-0.006
ORC2 (UniProt Q13416),-0.004,-0.006,-0.006,0.009,0.015,0.006,-0.022,0,-0.024,-0.034
MT-ATP8 (UniProt P03928),0.069,0.006,-0.006,-0.041,0.103,-0.103,-0.062,0.116,0.068,0.033
NIPBL (UniProt Q6KC79),-0.025,0.044,-0.003,0.009,0.005,-0.013,0.003,-0.014,0.007,-0.043
NEK9 (UniProt Q8TD19),-0.008,0.038,-0.028,-0.022,-0.021,-0.013,0.154,0.083,-0.009,0.142
NUMBL (UniProt Q9Y6R0),0.031,0.028,0.175,-0.244,-0.025,-0.007,-0.038,-0.095,-0.045,-0.084
NACC1 (UniProt Q96RE7),-0.006,0.038,0.036,-0.023,-0.004,0.01,-0.011,0.023,-0.014,0.009
NELFCD (UniProt Q8IXH7),0.034,0.015,0.007,0.031,-0.019,-0.019,-0.044,-0.004,0.023,-0.036
NAA38 isoform 2 (UniProt Q9BRA0),0.049,-0.065,0.013,0.019,-0.045,-0.055,0.008,-0.052,0.008,0.031
MYCBP2 (UniProt O75592),0.01,0,0.031,0.008,-0.008,0.031,-0.023,0.004,0.03,0.022
MSH6 (UniProt P52701),0.011,0.03,-0.023,0.031,0.041,0.008,-0.025,0,-0.014,-0.008
NCKAP1L (UniProt P55160),0.005,-0.06,-0.006,0.196,0.055,-0.032,-0.156,0.06,0.084,0.06
